Spn PMK inh – blocks S. pneumoniae phosphomevalonate kinase; 65,000 tested, 0.49% active; purified PMK, PK/LDH-coupled NADH absorbance 340 nm; inhibition, % at 10 µM; AID 539;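 active means top-ranked compounds by inhibition in the single 10 µM screen, taking a fixed number of the strongest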
NADH enzymes – blocks coupling enzymes of NAD/NADH assays. 65,000 tested, 0.02% active. AID 774. coupled PK/LDH NADH assays, four targets. IC50, µM (highest dose often 10 µM);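 active means single-dose screening hits from any of four coupled enzyme assays that gave an IC50 when retested across doses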;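 further: the DPM-DC format reads NADH fluorescence rather than 340 nm absorbance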
Spn MK inh – blocks S. pneumoniae mevalonate kinase | inhibition, % at 10 µM | purified MK, PK/LDH-coupled NADH absorbance 340 nm | 65,000 tested, 0.48% active;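 active means ranked among the strongest by inhibition in the single 10 µM screen, a fixed top-ranked set picked for dose follow-up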
Autofluor 339 – intrinsic fluorescence of library compounds, ex339/em460 – biochemical, MLSMR library, data from DPM-DC assay, artefact control, profiling panel. compound autofluorescence, ex339/em460 nm, NADH buffer; stronger effect = higher value; 1 = no-compound wells, NADH background. fluorescence fold increase at 10 µM. 65,000 tested, 5.5% active. AID 709;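 active means at 10 µM, mean starting fluorescence two-fold or more over control wells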;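 further: signal is the first read of a kinetic run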
Spn DPM-DC inh – blocks S. pneumoniae diphosphomevalonate decarboxylase. AID 556. calls only at 10 µM. purified DPM-DC, PK/LDH coupled NADH fluorescence. 65,000 tested, 0.49% active;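 active means the 320 compounds with the highest percent inhibition in the single-dose primary screen, excluding strongly autofluorescent ones, cut at about 32% in these data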;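 further: kinetic rate of NADH fluorescence loss reporting ADP formed by the decarboxylase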
Abs 340nm – absorbance at 340 nm; compound absorbance at 340 nm, fold over control; fold change at 10 µM; 65,000 tested, under 10 active; AID 708;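 active means at 10 µM dose, initial 340 nm absorbance at least 2 fold that of control wells; inactive means change under 2 fold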;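 further: initial absorbance extrapolated from kinetic A340 decline of NADH oxidation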
Each line names hits and unclear results; the compound was inactive in the other large screens. Most compounds without a hit are left out; they make up all but 6.8% or so of the library.

CCOC(=O)c1oc2c(CN3CCN(C)CC3)c(O)ccc2c(=O)c1-c1ccccc1OC	none
COCCCNC(=O)CSC1=Nc2ccccc2C2=NC(CC(=O)NCc3ccccc3)C(=O)N12 (centres undefined)	Autofluor 339 3.4
CN(C)C(=O)CSc1nnc(-c2cc(-c3cccs3)nc3ccccc23)o1	Autofluor 339 4.9 (not shown: Spn DPM-DC inh)
Cc1cccc(OCCCCCn2ccnc2)c1	Spn MK inh 48.0
NCCCCCc1nnc(SCC(=O)c2ccc(Cl)cc2)o1	none
Clc1ccc2[nH]c3c(NCCN4CCOCC4)ncnc3c2c1	none
Cc1oc2cc(O)cc(C)c2c(=O)c1-c1cnn(-c2ccccc2)c1	none
COc1ccc(C(C)=O)cc1COC(=O)c1cccc(N(C)C)c1	Autofluor 339 2.1
O=C(NCc1ccccc1)C1CCN(S(=O)(=O)c2cccc3cccnc23)CC1	none
Cc1ccc(S(=O)(=O)C(C#N)c2nc3ccccc3nc2N2CCCC2)cc1 (centres undefined)	Autofluor 339 3.79 (not shown: Spn DPM-DC inh)
CN(C)P(=NC(=O)COc1ccc(Cl)cc1Cl)(N(C)C)N(C)C	none
COc1cccc(-c2cn3nc(C)c(C)nc3n2)c1	Autofluor 339 3.08
Cc1ccc(OCc2nc(C#N)c(NCc3ccco3)o2)cc1	none
CCOC(=O)Oc1ccc2oc(=O)cc(C)c2c1	none
CC(=O)Nc1ccc(-c2nc3c(C)cccc3[nH]2)cc1	Autofluor 339 2.13
COc1ccc(-c2nc(C#N)c(NCC3CCCO3)o2)cc1 (centres undefined)	Autofluor 339 2.27 (not shown: Spn DPM-DC inh)
Cn1c(Cn2cnc3ccccc32)nnc1SCC(=O)CC(=O)Nc1ccccc1	none
CCOc1ccc(OCC)c(NC(=O)CN2CCN(C(=O)c3ccco3)CC2)c1	none
CC1CCCCC1NC(=O)CSc1nnc(-c2ccccc2)n1N (centres undefined)	none
COc1ccc(-c2cc(=O)oc3cc(OCc4nn[nH]n4)ccc23)cc1	none
CCN1CCCC1CNC(=O)c1cc2c(-c3ccc(Cl)cc3)nn(C)c2s1 (centres undefined)	Autofluor 339 2.13 (not shown: Spn DPM-DC inh)
CCOC(=O)CSC1=C(C#N)C(=O)NC2(CCCCC2)S1	none
CCCCOc1ccc(Cl)cc1CSc1nnc(C)n1N	none
CN1CCN(CCCNC(=O)c2cc3c(=O)n(C)c4ccccc4c3s2)CC1	Autofluor 339 2.1 (not shown: Spn DPM-DC inh)
Cc1ccc2nc3ccc(N4CCCC4)nn3c(=O)c2c1	none
COc1ccc(Cl)c(Cn2c(NCCCO)nc3c2c(=O)n(C)c(=O)n3C)c1	none
Brc1ccc(OCCOCCN2CCOCC2)cc1	none
COc1ccc(NC(=O)Cn2c(=O)sc3ccccc32)c(OC)c1	none
O=C(NCc1ccccc1)N(Cc1cc2cc3c(cc2[nH]c1=O)OCO3)CC1CCCO1 (centres undefined)	Autofluor 339 3.7 (not shown: Spn DPM-DC inh)
O=C1CC(O)(C(F)F)Oc2ccc3ccccc3c21 (centres undefined)	Autofluor 339 3.7 (not shown: Spn DPM-DC inh)
O=C(Nc1cc(Cl)ccc1O)c1cc2n(n1)C(C(F)(F)F)CC(c1ccc3c(c1)OCO3)N2 (centres undefined)	none
Nc1c(S(=O)(=O)c2cccc(Cl)c2)c2nc3ccccc3nc2n1CCN1CCOCC1	Autofluor 339 3.88 (not shown: Spn DPM-DC inh)
O=c1[nH]c2cc3c(cc2cc1C(c1nnnn1Cc1ccccc1)N1CCCc2ccccc21)OCO3 (centres undefined)	none
CCOc1ccc(CN2CCN(S(=O)(=O)c3ccc(NC(C)=O)cc3)CC2)cc1OC	Spn MK inh 63.0
O=C(NCc1cccs1)c1cnc2ccccn2c1=O	Autofluor 339 2
CCOc1ccccc1Oc1c(C)oc2c(CN3CCN(C)CC3)c(O)ccc2c1=O	Autofluor 339 3.9 (not shown: Spn DPM-DC inh)
O=C1CCN2C=Nc3cccc4ccc1c2c34	Autofluor 339 3.2 (not shown: Spn DPM-DC inh)
CC1=C(C(=O)OCC2CCCO2)C(c2ccccc2)NC(=O)N1 (centres undefined)	none
CCOc1ccc(S(=O)(=O)NCCCN2CCOCC2)c2ccccc12	Spn PMK inh 40
CCOc1cc(N2CCOCC2)c(OCC)cc1NC(=O)Cc1ccc(OC)c(OC)c1	Spn PMK inh 26.0
O=C1CCCC2=C1C1(CCCC1)N=C(Nc1nc3ccccc3s1)N2	Autofluor 339 2
CCC(C)(C)n1nnnc1C(c1cccnc1)N1CCCc2ccccc21 (centres undefined)	Spn PMK inh 28
CCOC(=O)/C=C1\SCC(=O)N1CCOc1cccc(Br)c1	none
COc1ccccc1CCNC(=O)c1ccoc1C	none
OCCNc1ncnc2c1ncn2Cc1ccccc1	none
O=C(c1noc2c1CCCC2)N1CCCCC1	Spn DPM-DC inh active
O=c1c2cccc3c2c(nn1CN1CCOCC1)-c1ccccc1-3	Autofluor 339 2.43
COc1ccccc1-c1nc(C(N)=O)c2[nH]c(=O)n(-c3cccc(C)c3)c2n1	Autofluor 339 3.9, Spn DPM-DC inh active
Cc1cn(C2CC3OCC3O2)c(=O)[nH]c1=O (centres undefined)	none
COCCn1nnnc1C(c1cc2cc(C)ccc2[nH]c1=O)N1CCCCCC1 (centres undefined)	none
COC(=O)c1[nH]c2ccccc2c1NC(=O)CN1CCN(C/C=C/c2ccccc2)CC1	none
CCOc1cc2[nH]c(=O)n(CCC(=O)N3CCN(c4ccccc4OC)CC3)c(=O)c2cc1OCC	none
Cc1ccc(S(=O)(=O)c2c(N)n(CC3CCOC3)c3nc4ccccc4nc23)cc1 (centres undefined)	Autofluor 339 2.09 (not shown: Spn DPM-DC inh)
Cc1ccc(-c2cc(-c3ccc(Cl)cc3)c(C#N)c(N)n2)o1	Autofluor 339 3.8 (not shown: Spn DPM-DC inh)
CC1=C(C(=O)OC(C)C)C(c2cccnc2)C2=C(CCCC2=O)N1 (centres undefined)	Autofluor 339 2.2 (not shown: Spn DPM-DC inh)
N#Cc1nc(-c2ccc(OCc3ccccc3)cc2)oc1NCCN1CCOCC1	Autofluor 339 3.88 (not shown: Spn DPM-DC inh)
COc1ccccc1CNC(=O)c1cnc2ccccn2c1=O	none
CC(=O)C1=C(O)C(=O)N(Cc2ccco2)C1c1ccc(F)cc1 (centres undefined)	none
COC(=O)c1[nH]c2cccc(OC)c2c1NC(=O)CN1CCC(C(N)=O)(N2CCCCC2)CC1	Autofluor 339 3.7 (not shown: Spn DPM-DC inh)
COc1ccc2c3c(c(=O)oc2c1OCC(N)=O)CCCC3	Autofluor 339 2.47 (not shown: Spn DPM-DC inh)
C=C(C)CSc1nc2c(cc1C#N)CCC2	none
O=C(Nc1ccc(F)cc1)N1CCC(c2nc3c(nnn3Cc3cccc(Cl)c3)c(=O)[nH]2)CC1	Spn MK inh 49
CCn1nc(NC(=O)c2ccccn2)c2cc3cc(C)ccc3nc21	Autofluor 339 3.01
Cc1ccc2c(c1)c1c(n2CC(O)CN2C(=O)CNC2=O)C(=O)CCC1 (centres undefined)	Autofluor 339 2.03 (not shown: Spn DPM-DC inh)
CCCN(Cc1cc2cc(OC)ccc2[nH]c1=O)C(=O)c1ccncc1	none
COC(=O)c1c(C)cc(C)n2c1nc1ccccc12	Autofluor 339 3.53 (not shown: Spn DPM-DC inh)
CCN(CC)C(=O)C1CCCN(Cc2ccccc2F)C1 (centres undefined)	none
CCN(CC)C(=O)C1CCCN(C/C=C/c2ccccc2)C1 (centres undefined)	Spn MK inh 47.0

Screening data from PubChem.
